This is part of a sample that, as a whole, favours compounds with a hit. Of some 79,000 tested, about 15% had one in any assay. A number with no mark means an inactive call. The source made the active and inactive calls. Rule as the data show it: active = growth inhibition above about 70%; inactive = the rest.
Legend:
[1] = NCI Yeast Anticancer Drug Screen. Data for the rad50 strain (AID 155);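 also: 0% = growth of vehicle-only cultures of the same strain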; settings: S. cerevisiae rad50 strain growth inhibition; at 50.0 µM; stronger effect = higher value
Outline: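 Readout: growth inhibition relative to vehicle-treated cultures. Compound exposure was carried out in a genetically defined yeast strain deficient in DNA damage repair.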

[2] = NCI Yeast Anticancer Drug Screen. Data for the mec2-1 strain (AID 157); settings: S. cerevisiae mec2-1 strain, at 50.0 µM, stronger effect = higher value
Outline: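 Strain: mec2-1 (DNA repair/cell cycle alteration). Compound exposure, then growth measured; inhibition expressed relative to vehicle.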

[3] = NCI Yeast Anticancer Drug Screen. Data for the sgs1 mgt1 strain (AID 161);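 also: 0% = growth of cultures given vehicle only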; settings: S. cerevisiae sgs1 mgt1 strain, at 50.0 µM, stronger effect = higher value
Outline: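 Read-out: growth inhibition vs vehicle controls. Cells: mutant yeast strain deficient in DNA damage repair.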

[4] = NCI Yeast Anticancer Drug Screen. Data for the cln2 rad14 strain (AID 165);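 also: 0% = growth equal to vehicle treated cultures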; settings: S. cerevisiae cln2 rad14 strain, at 50.0 µM, stronger effect = higher value
Outline: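 Compounds are applied to the cln2 rad14 yeast strain, and growth is then compared with that of vehicle-treated cultures to give inhibition.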

[5] = NCI Yeast Anticancer Drug Screen. Data for the bub3 strain (AID 167); settings: S. cerevisiae bub3 mutant strain, at 50.0 µM, stronger effect = higher value
Outline: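 Readout: yeast growth inhibition, expressed relative to vehicle-only wells. The test organism is a mutant strain from a panel with lesions in DNA repair or checkpoint genes.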

[6] = NCI Yeast Anticancer Drug Screen. Data for the mlh1 rad18 strain (AID 175); settings: S. cerevisiae mlh1 rad18 strain growth inhibition; at 50.0 µM; stronger effect = higher value
Outline: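 Read-out is yeast growth inhibition, calculated against vehicle-only controls. The compound was applied to a strain engineered with DNA damage repair alterations.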

Compound	growth inhibition [1]	growth inhibition [2]	growth inhibition [3]	growth inhibition [4]	growth inhibition [5]	growth inhibition [6]
O=C(N/N=C\c1ccc(Cl)cc1Cl)c1ccc(F)cc1	-10.5%	-10.8%	-7.75%	0.3%	-1.15%	-4.1%
CCCCCCCCCCCCCCCc1ccc([N+](=O)[O-])c(O)c1	-2.25%	33.5%	7.1%	-8.75%	51.7%	35.9%
CNC(=O)c1cc2nc3ccccc3c(=O)n2c2ccccc12	-46.3%	-54%	-25.1%	-20.6%	-7%	-31.1%
Clc1ccc(C(CI)c2ccccc2Cl)cc1 (stereo unspecified)	10.8%	11.3%	12.3%	13.8%	27.9%	6.05%
C/C(=N/NC(=S)Nc1ccccc1Cl)c1cccc(/C(C)=N\NC(=S)Nc2ccccc2Cl)n1	39.4%	16.9%	39.8%	6.3%	32.1%	24.7%
O=C1NC(=O)C(CCBr)N1 (stereo unspecified)	-21.1%	-6.85%	-10.3%	-3.8%	-13.8%	5.7%
Clc1ccc2c(c1)CCc1cccnc1C2=C1CCNCC1	8.55%	-4.5%	-20.6%	16.1%	0.4%	-15.1%
NC(CC(=O)O)c1ccc(Cl)cc1 (stereo unspecified)	-22.5%	-23.3%	-14.4%	-8.3%	0.3%	7%
O=C1C2ON3c4ccccc4C(=O)C3(c3ccccc3)C2C(=O)N1c1ccccc1 (stereo unspecified)	-40.9%	-31.3%	-63%	-14.3%	-37%	-49%
COc1ccc(/C=C(\C)C=C(C#N)C#N)cc1	45.5%	39.8%	52%	38%	45.1%	59.7%
N#CC(c1ccccc1)N(CCCCCCN(C(=O)c1ccccc1)C(C#N)c1ccccc1)C(=O)c1ccccc1 (stereo unspecified)	17.1%	37%	20.3%	13.1%	40.4%	-29.1%
CC1=CC(C)(C)NC(=S)N1c1ccc(C)cc1S(=O)(=O)O	28.5%	-1.7%	-18%	-16.2%	7.95%	27.9%
Cc1nn(C(=O)c2ccncc2)c2c1C(c1ccccc1)SC(N)=N2 (stereo unspecified)	-2.9%	-20.1%	18.9%	9.55%	15.1%	2.35%
CCCCC(CC)CC#N (stereo unspecified)	6.15%	-20.1%	21.1%	6.05%	-4.35%	10.7%
O=S(=O)(O)c1cccc2ccc(O)cc12	-4.05%	-4.1%	-2.05%	-36.8%	-11.1%	43.6%
Cc1cn(CCCn2cnc3c(N)ncnc32)c(=O)[nH]c1=O	-12.7%	-31.6%	-9.55%	-6.6%	-31.4%	-2.9%
CCCCCP(=O)(CCCCC)C1CCCC1	-0.6%	11.2%	-2.3%	1.75%	49.1%	-0.65%
CC(=NNC(=S)Nc1cccc(C)c1)c1cccc(C(C)=NNC(=S)Nc2cccc(C)c2)n1	37.4%	41.2%	62.6%	29.1%	35.4%	47.2%
Cn1c2c(c3ccccc31)CCCC2	1.55%	-14.8%	1.4%	-16.8%	4.5%	5.35%
CN(C)C(=O)c1ccccc1	29.6%	6.25%	-0.35%	13.9%	-9.25%	1.55%
COc1ccc(NC(=O)CCc2cc(-c3ccc(O)c(OC)c3)nc(NC#N)n2)cc1	-8.1%	9%	-37%	6%	27.6%	-28.9%

Compound	growth inhibition [1]	growth inhibition [2]	growth inhibition [3]	growth inhibition [4]	growth inhibition [5]	growth inhibition [6]
O=C1/C(=C/c2ccccc2)CN(C(=O)CCN2CCOCC2)C/C1=C\c1ccccc1	34.2%	7.15%	73% (active)	31.6%	66.8%	86.8% (active)
CCOc1ccc(/C=C2/NC(=S)N(CN3CCCCC3)C2=O)cc1	5.25%	-28.7%	25.1%	-18.9%	-1.5%	24.6%
C[Si]1(C)CC[Si](C)(C)OS(=O)(=O)O1	8.2%	-8.35%	-4.75%	-49.8%	-9.05%	3.6%
CC(C)c1cc2c(O)c(c1)Cc1cc(C(C)C)cc(c1O)Cc1cc(C(C)C)cc(c1O)Cc1cc(C(C)C)cc(c1O)Cc1cc(C(C)C)cc(c1O)Cc1cc(C(C)C)cc(c1O)C2	-21.1%	-0.85%	-14.8%	14.6%	3.55%	-24.1%
COC(=O)c1cc(C)n(C)c(=O)c1C#N	12.6%	12.5%	-0.85%	22.1%	13.9%	2.9%
NCCCOCCO	-2.9%	-0.5%	-8.4%	8.3%	16.4%	4.35%
CC(=O)Nc1cc2cc(NS(=O)(=O)c3ccc(Cl)c(Cl)c3)ccc2oc1=O	8.35%	-1.55%	0.35%	19.9%	-4%	10.4%
Cc1ccc(C2=CSc3ccccc3N2)cc1	24.8%	38%	45.6%	-13.9%	62.5%	29.2%
CCNC(=S)OC1CCC2(C)C(=CCC3C2CCC2(C)C(C(C)CCC(CC)C(C)C)CCC32)C1 (stereo unspecified)	-1.7%	6.6%	-11.6%	-24.4%	-1.55%	-23.8%
Cc1nc2ccccc2c(=O)n1NC(=O)c1ccccc1O	-7.45%	-53.6%	-7.6%	11.5%	-4.1%	17.1%
COCOc1ccc(C=O)cc1	9.75%	13.1%	-14.3%	-4.6%	-14.1%	-5.65%
COC(=O)C(CC(=O)Nc1ccc(C)cc1)C(=O)C(=O)Nc1c(C(C)C)cccc1C(C)C (stereo unspecified)	-43.4%	-17.8%	-7.5%	6.1%	-9.9%	-25.2%
C=Cc1nnnn1C	7.45%	16.2%	-5.85%	10.3%	10.4%	10.8%
CC(=O)NC(CCCCN(Cc1ccccc1)C(=O)N(C)N=O)C(=O)NCc1ccccc1 (stereo unspecified)	0.3%	-6.7%	24.4%	-0.15%	-22.9%	-6.4%
O=C(NCC(=O)N1CCCC1C(=O)OC(=O)C1CCCN1C(=O)CNC(=O)OCc1ccccc1)OCc1ccccc1 (stereo unspecified)	44.3%	1.2%	4.35%	16.2%	18.2%	-28.1%
COCCCNC(=S)N/N=C/c1ccccc1O	-2.4%	-31.1%	16.6%	12.2%	11.2%	4%
CC(O)COC(C)c1ccccc1 (stereo unspecified)	9.05%	0.3%	-0.7%	5.35%	-6.45%	2.1%
CC(=O)C1=C(C)N2C(=NC3=C(CCc4ccccc43)C2c2ccc(F)cc2)S1 (stereo unspecified)	-5.6%	-23.9%	-15.4%	11.3%	-21.8%	-9.8%
COc1ccc(Cc2ccccc2C(=O)c2ccc(OC)cc2)cc1	-14.7%	-13.8%	0.05%	-4.65%	4.6%	-14.8%
CCCCOC(=O)c1ccc(NC(=O)CCCN(CC)CC)cc1	5.5%	-2.3%	0.85%	13.2%	14.4%	-5%

Reference: PubChem BioAssay (NCI)
